Values joined by “and” are separate entries in the source; they are usually repeats but may differ in a detail not shown here. Identical values can stand only once. Records with an inconclusive call do not appear. A call without a number means that no potency is given here. A structure can be active in one record and inactive in another. Active and inactive are the calls of the source. Unless noted, calls follow the shape of the dose curve; as a rule, active = well fitted curve in the direction sought with a large enough effect in the repeat runs; inconclusive = weak or mixed curves; inactive = no such curve, though single readings can be large; an effect the other way counts as inactive or inconclusive.
How the values were obtained:
[1] = target: Acetylcholinesterase (Homo sapiens) (UniProt P22303); experiment: Acetylcholinesterase (AChE) small molecule antagonists: enzyme-based qHTS assay (AID 1347397; calls by dose curve; also: nearly all actives have a fitted effect of over 55% in size); conditions: Potency: AChE enzyme activity inhibition
How it was run: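 In this quantitative HTS, compounds from the Tox21 10K collection were preincubated 30 min at ambient temperature with recombinant human AChE dispensed at 50 mU/mL. Hydrolysis of acetylthiocholine was then followed for 10 min by DTNB colour development.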

[2] = target: Acetylcholinesterase (Homo sapiens) (UniProt P22303); experiment: Acetylcholinesterase (AChE) small molecule antagonists: fluorescence cell-based qHTS assay (AID 1347398; calls by dose curve; also: nearly all actives have a fitted effect of over 50% in size); conditions: Potency: AChE activity
How it was run: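 Cells (SH-SY5Y) attached overnight, were dosed with compound or DMSO vehicle for 30 min at 37 C, and then incubated 40 min at room temperature with acetylthiocholine and Thiolite Green; green fluorescence indexed AChE activity.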

[3] = target: Cytochrome P450 2D6 (Homo sapiens) (UniProt P10635); experiment: Cytochrome P450 Family 2 Subfamily D Member 6 (CYP2D6) small molecule antagonists: luciferase reporter qHTS assay (AID 1671196); also: nearly all actives have a fitted effect of over 50% in size
How it was run: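 Test chemicals meet CYP2D6 plus proluciferin substrate (10 min, RT); NADPH regenerating solution then drives turnover for 1 h. Detection reagent halts the reaction; luminescence measured after 20 min.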

[4] = target: Cytochrome P450 2C19 (Homo sapiens) (UniProt P33261); experiment: Cytochrome P450 Family 2 Subfamily C Member 19 (CYP2C19) small molecule antagonists: luciferase reporter qHTS assay (AID 1671197); also: nearly all actives have a fitted effect of over 65% in size
How it was run: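 Compounds were tested on CYP2C19 activity via proluciferin conversion to luciferin. The 37C, 1 h reaction followed NADPH addition; detection reagent stopped it.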

[5] = target: Cytochrome P450 2C9 (Homo sapiens) (UniProt P11712); experiment: Cytochrome P450 Family 2 Subfamily C Member 9 (CYP2C9) small molecule antagonists: luciferase reporter qHTS assay (AID 1671198); also: nearly all actives have a fitted effect of over 50% in size
How it was run: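 P450-Glo proluciferin substrate with CYP2C9 enzyme; 10 min RT preincubation, then NADPH regeneration 1 h at 37C; luciferin detection reagent 20 min RT, luminescence in relative luminescence units.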

[6] = target: Cytochrome P450 1A2 (Homo sapiens) (UniProt P05177); experiment: Cytochrome P450 Family 1 Subfamily A Member 2 (CYP1A2) small molecule antagonists: luciferase reporter qHTS assay (AID 1671199); also: nearly all actives have a fitted effect of over 50% in size
How it was run: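 Steps: enzyme-substrate mix dispensed; test compounds and furafylline control pinned in; 10 min room temperature; NADPH regeneration solution added, 1 h; reaction stopped with luciferin detection reagent; luminescence read after 20 min.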

[7] = target: Voltage-gated inwardly rectifying potassium channel KCNH2 (Homo sapiens) (UniProt Q12809); experiment: Human Ether-a-go-go-Related Gene (hERG) channel small molecule antagonists: fluorescence cell-based qHTS assay (AID 1671200); also: nearly all actives have a fitted effect of over 50% in size
How it was run: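 In this thallium-flux screen, overnight-cultured U2OS cells bearing the channel are dye-loaded in darkness for an hour, rested 10 min at room temperature, and then monitored kinetically at 480/540 nm for two minutes post-stimulus.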

[8] = target: Cytochrome P450 3A4 (Homo sapiens) (UniProt P08684); experiment: Cytochrome P450 Family 3 Subfamily A Member 4 (CYP3A4) small molecule antagonists: luciferase reporter qHTS assay (AID 1671201); also: nearly all actives have a fitted effect of over 50% in size
How it was run: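 CYP3A4 activity was followed with a P450-Glo proluciferin substrate. Test compounds in DMSO were preincubated 10 min; NADPH regeneration then ran 1 h, and light output was read 20 min after detection reagent.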
Potency is read from the fitted curve at half-maximal effect.

Chain of Cytochrome P450 2C9 (Homo sapiens) (P11712 whole entry, looked up): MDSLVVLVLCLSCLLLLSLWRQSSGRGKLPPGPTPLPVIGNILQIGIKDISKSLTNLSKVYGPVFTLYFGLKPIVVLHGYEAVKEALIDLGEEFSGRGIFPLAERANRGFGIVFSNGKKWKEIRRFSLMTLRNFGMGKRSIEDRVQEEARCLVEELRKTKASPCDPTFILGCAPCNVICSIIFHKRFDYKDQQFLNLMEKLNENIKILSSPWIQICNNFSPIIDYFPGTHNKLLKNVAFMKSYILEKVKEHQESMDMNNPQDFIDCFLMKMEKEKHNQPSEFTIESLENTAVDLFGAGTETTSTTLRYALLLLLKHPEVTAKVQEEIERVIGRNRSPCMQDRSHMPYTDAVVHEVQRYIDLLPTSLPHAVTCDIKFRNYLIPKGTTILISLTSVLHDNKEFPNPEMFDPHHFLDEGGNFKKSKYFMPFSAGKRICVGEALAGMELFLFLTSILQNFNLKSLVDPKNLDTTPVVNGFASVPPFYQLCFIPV
Chain of Acetylcholinesterase (Homo sapiens) (P22303 whole entry, looked up): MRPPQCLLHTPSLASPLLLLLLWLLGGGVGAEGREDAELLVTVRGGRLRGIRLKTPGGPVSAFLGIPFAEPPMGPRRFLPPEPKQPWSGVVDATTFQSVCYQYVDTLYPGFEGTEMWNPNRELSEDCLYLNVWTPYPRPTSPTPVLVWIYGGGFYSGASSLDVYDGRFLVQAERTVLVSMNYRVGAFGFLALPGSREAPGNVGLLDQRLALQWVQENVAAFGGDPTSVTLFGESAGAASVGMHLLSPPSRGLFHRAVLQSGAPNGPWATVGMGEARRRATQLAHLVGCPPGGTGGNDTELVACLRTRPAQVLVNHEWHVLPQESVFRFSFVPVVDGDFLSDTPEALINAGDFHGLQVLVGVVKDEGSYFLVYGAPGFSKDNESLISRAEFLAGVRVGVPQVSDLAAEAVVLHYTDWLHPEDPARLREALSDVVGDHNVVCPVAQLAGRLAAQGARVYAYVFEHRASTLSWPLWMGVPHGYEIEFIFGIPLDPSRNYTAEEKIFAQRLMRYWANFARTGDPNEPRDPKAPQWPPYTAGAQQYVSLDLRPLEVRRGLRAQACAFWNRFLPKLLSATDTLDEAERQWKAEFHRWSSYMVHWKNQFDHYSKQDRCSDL
Chain of Cytochrome P450 2C19 (Homo sapiens) (P33261 whole entry, looked up): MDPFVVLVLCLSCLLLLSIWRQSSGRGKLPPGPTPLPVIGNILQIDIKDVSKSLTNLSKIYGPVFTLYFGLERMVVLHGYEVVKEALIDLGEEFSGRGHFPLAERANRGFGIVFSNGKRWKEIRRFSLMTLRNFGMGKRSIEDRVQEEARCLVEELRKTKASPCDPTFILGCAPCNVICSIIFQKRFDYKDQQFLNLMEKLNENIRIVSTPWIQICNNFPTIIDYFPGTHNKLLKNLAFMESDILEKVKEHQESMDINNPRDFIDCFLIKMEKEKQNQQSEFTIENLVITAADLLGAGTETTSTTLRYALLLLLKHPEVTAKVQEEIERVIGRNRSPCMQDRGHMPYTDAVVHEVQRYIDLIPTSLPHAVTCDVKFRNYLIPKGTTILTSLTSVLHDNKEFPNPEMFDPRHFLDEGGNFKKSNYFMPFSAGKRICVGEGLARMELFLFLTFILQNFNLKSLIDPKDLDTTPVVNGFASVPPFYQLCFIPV
Chain of Cytochrome P450 1A2 (Homo sapiens) (P05177 whole entry, looked up): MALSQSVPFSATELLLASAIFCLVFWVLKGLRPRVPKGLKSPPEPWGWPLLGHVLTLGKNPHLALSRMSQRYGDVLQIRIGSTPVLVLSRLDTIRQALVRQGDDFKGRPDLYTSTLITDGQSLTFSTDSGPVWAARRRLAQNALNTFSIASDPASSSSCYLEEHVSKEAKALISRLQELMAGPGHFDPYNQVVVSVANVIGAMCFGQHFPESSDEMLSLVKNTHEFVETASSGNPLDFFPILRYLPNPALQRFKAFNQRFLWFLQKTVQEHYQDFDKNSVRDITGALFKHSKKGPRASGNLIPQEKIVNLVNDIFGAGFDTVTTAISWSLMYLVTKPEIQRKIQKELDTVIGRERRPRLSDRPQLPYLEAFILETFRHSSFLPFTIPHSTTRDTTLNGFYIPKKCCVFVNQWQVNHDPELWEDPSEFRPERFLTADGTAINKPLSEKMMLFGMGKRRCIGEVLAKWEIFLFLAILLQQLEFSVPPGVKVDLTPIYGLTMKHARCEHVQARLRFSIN
Chain of Voltage-gated inwardly rectifying potassium channel KCNH2 (Homo sapiens) (Q12809 whole entry, looked up): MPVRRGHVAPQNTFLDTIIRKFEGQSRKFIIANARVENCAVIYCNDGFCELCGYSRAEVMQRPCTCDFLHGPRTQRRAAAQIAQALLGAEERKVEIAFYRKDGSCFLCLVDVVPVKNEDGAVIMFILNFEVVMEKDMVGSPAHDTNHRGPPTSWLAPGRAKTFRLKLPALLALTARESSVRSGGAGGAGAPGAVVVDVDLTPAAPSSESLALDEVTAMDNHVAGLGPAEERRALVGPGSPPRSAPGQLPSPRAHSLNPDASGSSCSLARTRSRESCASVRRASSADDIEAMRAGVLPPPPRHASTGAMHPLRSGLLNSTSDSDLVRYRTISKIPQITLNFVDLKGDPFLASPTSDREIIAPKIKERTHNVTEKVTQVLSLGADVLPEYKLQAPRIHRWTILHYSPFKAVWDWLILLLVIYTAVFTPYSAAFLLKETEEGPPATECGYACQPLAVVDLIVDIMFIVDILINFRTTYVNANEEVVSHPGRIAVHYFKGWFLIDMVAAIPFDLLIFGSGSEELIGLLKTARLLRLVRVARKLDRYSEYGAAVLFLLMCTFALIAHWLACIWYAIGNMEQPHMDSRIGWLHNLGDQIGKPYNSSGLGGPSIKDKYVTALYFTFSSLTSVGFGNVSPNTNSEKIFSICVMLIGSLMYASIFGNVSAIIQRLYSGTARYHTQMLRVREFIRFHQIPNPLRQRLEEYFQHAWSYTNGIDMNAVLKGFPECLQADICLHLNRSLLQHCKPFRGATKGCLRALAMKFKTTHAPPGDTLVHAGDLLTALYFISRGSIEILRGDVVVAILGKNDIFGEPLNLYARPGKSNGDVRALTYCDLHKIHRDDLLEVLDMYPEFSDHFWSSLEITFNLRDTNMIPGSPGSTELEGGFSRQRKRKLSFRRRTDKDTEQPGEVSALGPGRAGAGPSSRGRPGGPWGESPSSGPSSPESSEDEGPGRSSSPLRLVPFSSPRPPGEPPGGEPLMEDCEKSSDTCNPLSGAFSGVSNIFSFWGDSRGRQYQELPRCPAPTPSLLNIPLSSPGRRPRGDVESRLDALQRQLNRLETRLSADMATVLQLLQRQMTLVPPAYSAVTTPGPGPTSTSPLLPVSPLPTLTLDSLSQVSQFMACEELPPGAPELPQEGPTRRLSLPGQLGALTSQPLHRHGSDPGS
Chain of Cytochrome P450 3A4 (Homo sapiens) (P08684 whole entry, looked up): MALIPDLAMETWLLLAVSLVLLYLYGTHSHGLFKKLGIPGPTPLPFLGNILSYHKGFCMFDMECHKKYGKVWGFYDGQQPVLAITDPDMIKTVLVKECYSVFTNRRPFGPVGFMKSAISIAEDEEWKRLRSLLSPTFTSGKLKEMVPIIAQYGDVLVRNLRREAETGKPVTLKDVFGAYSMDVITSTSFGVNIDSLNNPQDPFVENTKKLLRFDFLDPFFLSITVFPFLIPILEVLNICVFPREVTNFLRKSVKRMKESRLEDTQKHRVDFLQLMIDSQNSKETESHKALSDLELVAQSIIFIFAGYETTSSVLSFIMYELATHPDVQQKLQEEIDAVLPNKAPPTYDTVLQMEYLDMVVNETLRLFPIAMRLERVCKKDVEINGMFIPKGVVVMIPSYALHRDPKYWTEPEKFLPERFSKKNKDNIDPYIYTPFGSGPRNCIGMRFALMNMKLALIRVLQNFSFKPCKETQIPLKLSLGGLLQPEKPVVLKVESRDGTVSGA
Chain of Cytochrome P450 2D6 (Homo sapiens) (P10635 whole entry, looked up): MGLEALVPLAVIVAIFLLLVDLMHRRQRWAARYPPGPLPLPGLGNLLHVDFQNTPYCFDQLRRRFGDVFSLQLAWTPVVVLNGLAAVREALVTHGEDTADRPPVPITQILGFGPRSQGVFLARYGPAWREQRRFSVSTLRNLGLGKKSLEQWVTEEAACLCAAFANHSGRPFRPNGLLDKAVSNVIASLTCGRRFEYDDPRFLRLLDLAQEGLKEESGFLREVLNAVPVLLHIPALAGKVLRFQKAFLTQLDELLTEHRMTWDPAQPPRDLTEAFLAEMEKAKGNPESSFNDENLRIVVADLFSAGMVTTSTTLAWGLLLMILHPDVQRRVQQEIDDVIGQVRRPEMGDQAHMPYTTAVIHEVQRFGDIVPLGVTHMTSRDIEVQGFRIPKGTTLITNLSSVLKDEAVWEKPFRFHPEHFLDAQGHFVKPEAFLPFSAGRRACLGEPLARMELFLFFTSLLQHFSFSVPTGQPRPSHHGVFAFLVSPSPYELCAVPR

SMILES | Potency [1] | Potency [2] | Potency [3] | Potency [4] | Potency [5] | Potency [6] | Potency [7] | Potency [8]
O=P1(N(CCCl)CCCl)NCCCO1 (stereo unspecified) | inactive | inactive | inactive | 71.8 µM (active) and inactive | inactive | inactive | inactive | 
O=C(O)C(Cl)(Cl)Cl | inactive | inactive | inactive | 20 µM (active) | inactive | inactive and 35.6 µM (active) | inactive | inactive
O=C(O)C(Cl)Cl | inactive | inactive | 29.1 µM (active) and inactive | inactive | inactive | inactive | inactive | inactive
CCCC[N+]1(C)CCCCC1 | inactive | inactive | inactive | inactive | inactive | inactive | inactive | inactive
O=C(O)c1nc(Cl)ccc1Cl | inactive | inactive | inactive | inactive | inactive | inactive | inactive | inactive
O=C(O)CCl | inactive | inactive | inactive | inactive | inactive | inactive | inactive | inactive
CCOP(=S)(OCC)Oc1ccc2c(C)c(Cl)c(=O)oc2c1 | 40.4 µM (active) and 71 µM (active) and inactive | 12.8 µM (active) and 25.2 µM (active) and inactive | 5.08 µM (active) and 15.9 µM (active) | 321 nM (active) and 50.2 nM (active) and 3.89 µM (active) | 286 nM (active) and 63.3 nM (active) and 8.71 µM (active) | 2.86 µM (active) and 4.48 µM (active) and 13.8 µM (active) | 22.1 µM (active) and inactive | 
Nc1ccc(-c2ccc(N)cc2)cc1 | inactive | inactive | inactive | 8.83 µM (active) and 39.6 µM (active) and 35.6 µM (active) | 35.2 µM (active) and 11.2 µM (active) and 25.2 µM (active) | 19.8 µM (active) and 14.1 µM (active) and 25.2 µM (active) | inactive | 7.87 µM (active) and 7.91 µM (active) and 17.8 µM (active)
O=c1nc(O)n(Cl)c(=O)n1Cl | inactive | inactive | inactive and 1.26 µM (active) | inactive | inactive | inactive | inactive | inactive
CCNc1nc(Cl)nc(NCC)n1 | inactive | inactive | inactive | inactive | inactive | 11.3 µM (active) and 12.6 µM (active) | inactive | inactive
COCC(=O)N(c1c(C)cccc1C)C(C)C(=O)OC (stereo unspecified) | inactive | inactive | inactive | 41 µM (active) and 39.8 µM (active) and inactive | 70.9 µM (active) and inactive | inactive | inactive | inactive
CC[n+]1ccccc1 | inactive | inactive | inactive | inactive and 3.96 µM (active) | inactive and 9.94 µM (active) | inactive | inactive | inactive
CCCCCCCCCCCCCC[P+](CCCCCC)(CCCCCC)CCCCCC | 20.1 µM (active) and 25.4 µM (active) and inactive | 35.7 µM (active) and 71.6 µM (active) and inactive | 201 nM (active) and 101 nM (active) and 224 nM (active) | 25.3 µM (active) and 35.9 µM (active) and 79.6 µM (active) | 25.3 µM (active) and 35.9 µM (active) and 5.63 µM (active) | 35.7 µM (active) and 63.8 µM (active) | 552 nM (active) and 349 nM (active) and 691 nM (active) | 7.13 µM (active) and 7.16 µM (active) and 3.99 µM (active)
COP(=O)(OC)OC=C(Cl)Cl | inactive | inactive | inactive | inactive | inactive | inactive and 15.4 µM (active) | inactive | inactive
CCCCCCCCCCCCOS(=O)(=O)O | inactive | inactive | inactive | 78.5 µM (active) and inactive | 78.5 µM (active) and 71 µM (active) and inactive | inactive | inactive | inactive
O=c1[nH]c(=O)n(Cl)c(=O)n1Cl | inactive | inactive | inactive | 56.4 µM (active) and inactive | inactive | inactive | inactive | inactive
